# Source: PubChem
# PME-1 primary: blocks human protein phosphatase methylesterase 1; recombinant PME-1, FP-Rh probe fluorescence polarization; inhibition, % at 5.9 µM; 0.53% of 320,000 active; AID 2130;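 active = inhibition above the campaign mean of all compounds plus 3 SD, cut at about 26% in these data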;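 note: competitive labeling of PME-1 active site by serine hydrolase directed probe; 0% = PME-1 with DMSO and 100% = wells lacking PME-1 enzyme; inhibitors block probe labeling so polarization falls and inhibition rises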
# LYPLA2 inh: blocks human lysophospholipase 2, a PME1 counter-screen. O95372. recombinant LYPLA2, FP-Rh probe fluorescence polarization. inhibition, % at 5.9 µM. 0.38% of 320,000 active;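 active = inhibition above the screen-wide mean plus 3 SD, limit set per campaign, cut at about 26% in these data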;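 note: 0% = LYPLA2 with DMSO and 100% = wells lacking LYPLA2 enzyme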
# Target sequence (O95372 whole entry, looked up): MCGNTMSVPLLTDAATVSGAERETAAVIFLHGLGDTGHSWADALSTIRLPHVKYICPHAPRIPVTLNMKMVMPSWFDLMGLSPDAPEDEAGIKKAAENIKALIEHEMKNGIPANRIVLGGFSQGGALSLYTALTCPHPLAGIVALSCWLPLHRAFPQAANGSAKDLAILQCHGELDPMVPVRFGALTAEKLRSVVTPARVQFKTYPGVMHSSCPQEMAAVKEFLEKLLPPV
# LYPLA1 counter: LYPLA1 (human) inhibition in PME1 counter-screen; recombinant LYPLA1, FP-Rh probe fluorescence polarization; inhibition, % at 5.9 µM; 0.16% of 320,000 active;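 active = inhibition above the mean of all tested compounds plus 3 SD, set per campaign, cut at about 14% in these data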;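 note: inhibitors block serine hydrolase probe labeling of LYPLA1 so polarization falls; 0% = enzyme with DMSO and 100% = wells lacking LYPLA1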
# Target sequence (O75608 whole entry, looked up): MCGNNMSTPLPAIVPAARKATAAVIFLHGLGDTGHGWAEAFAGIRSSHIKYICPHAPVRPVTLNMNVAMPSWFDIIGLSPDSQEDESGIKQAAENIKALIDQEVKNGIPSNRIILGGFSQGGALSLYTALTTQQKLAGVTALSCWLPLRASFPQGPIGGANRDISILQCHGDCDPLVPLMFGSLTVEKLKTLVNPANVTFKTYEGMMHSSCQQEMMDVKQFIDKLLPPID
# PREPL inhibitor: human PREPL enzyme inhibition; Q4J6C6; recombinant PREPL, fluorescence polarization activity-based probe; inhibition, % at 5.96 µM; 0.68% of 320,000 active; AID 2751;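 note: 0% = enzyme with DMSO and 100% = wells lacking enzyme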
# Fam108B inh: blocks mouse Fam108B hydrolase in RBBP9 counter-screen | recombinant Fam108B, FP-Rh probe fluorescence polarization | inhibition, % at 9.51 µM | 0.33% of 300,000 active;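 active = inhibition above the screen mean inhibition plus 3 SD, computed separately per campaign, cut at about 18% in these data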;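 note: inhibitors lower polarization as less probe binds the enzyme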
# PREPL inh cf: human PREPL inhibition, confirmation | 67% of 2,000 active | inhibition, % at 5.96 µM | shares compounds with PREPL inhibitor | AID 2803 | recombinant PREPL, fluorescence polarization activity probe;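 note: 0% = protein with DMSO and 100% = wells lacking protein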
# Active calls of the source: *; nt = no result given. Only some compounds are listed: those with a hit (about 1.3% of all), similar ones and a draw of the others. Cut-off read from the data, not from the text of the source, unless noted: active = inhibition above about 43%; inactive = the rest.
SMILES,PME-1 primary,LYPLA2 inh,LYPLA1 counter,PREPL inhibitor,Fam108B inh,PREPL inh cf
O=S(=O)(Nc1cc(Cl)cc(Cl)c1)N1CCOCC1,-1,-7,2,0,3,nt
COc1ccc(NCc2nc3ccccc3n2CCOc2ccc(C)cc2)cc1,11,7,-7,62*,3,60*
CCN(CC)c1ccc(-c2sc(Nc3ccccc3)n[n+]2-c2ccc(F)cc2)cc1,3,-1,-1,54*,2,66*
COc1ccc([C@H]2CC(=O)C=C(c3cccc(C(C)C)c3)C2)cc1OC,4,3,2,17,nt,nt
O=C(Cn1cc[n+](CC(=O)c2ccc(Cl)cc2Cl)c1)c1ccc(Cl)cc1Cl,5,5,-2,46*,0,9
CCCOc1ccccc1-n1sc2c(c1=S)-c1cc(OC)cc3c1N(C(=O)C3=O)C2(C)C,4,3,-5,52*,9,57*
COCCN1C=C2C(=O)C(C)(OC(=O)CCC(=O)OC)C(=O)C(Br)=C2C=C1c1ccc(OC)cc1 (configuration not stated),4,3,-1,64*,3,36
COc1cc(C(=O)NC(=S)Nc2ccc3oc(=O)ccc3c2)cc(OC)c1OC,1,4,2,1,-5,nt
CCNc1sc(C(=O)c2cccs2)c(N)c1-c1nc2ccccc2s1,13,0,1,10,4,nt
CCOc1cc(/C=C2/C(=N)N3C(=NC2=O)SN=C3S(C)(=O)=O)ccc1OC(=O)c1ccco1,-7,0,2,52*,-1,71*
CCOC(=O)c1c(C)[nH]c(C(=O)N/N=C/c2cc([N+](=O)[O-])ccc2O)c1C,-1,3,-2,4,2,nt
O=C1N/C(=C/c2ccc(N3CCOCC3)cc2)C(=O)N1Cc1ccc(F)cc1,-1,0,3,48*,4,75*
C[C@H](CO)N1C[C@H](C)[C@@H](CN(C)Cc2ccncc2)Oc2c(NS(=O)(=O)c3ccc(Cl)cc3)cccc2C1=O,nt,nt,nt,48*,nt,45*
COc1ccc(C(=O)c2coc3ccc(O)c(CN4CCOCC4)c23)cc1,-4,2,2,53*,-3,57*
CC(=O)N1CCN(c2ccc(NCc3ccc4c(c3)OCO4)cc2)CC1,2,6,0,72*,2,12
Cc1ccc(S(=O)(=O)NCc2ccc(C(=O)N3CCN(Cc4ccccc4)CC3)cc2)cc1,1,17,2,16,1,nt
Cc1cc(C)c2[nH]c(O)c(N=Nc3ccc(C(=O)O)cc3)c2c1,5,2,3,0,0,nt
COC(=O)CCC(=O)OC1(C)C(=O)C2=CN(C3CCCC3)C(c3ccc(OC)cc3)=CC2=C(Br)C1=O (configuration not stated),0,-5,1,54*,8,41
COc1ccccc1OCC(=O)Nc1cccc(S(=O)(=O)NC2=NCCCCC2)c1,1,-2,0,9,-6,nt
COc1cccc(-c2nc(NCc3ccccc3)c3ccccc3n2)c1O,-2,2,-5,5,2,nt
CC(=O)c1ccc(OC(C)C(=O)NCC2(N3CCOCC3)CCCCC2)cc1 (configuration not stated),nt,nt,nt,14,nt,nt
O=C(O)c1ccc(N/N=C/c2cc3ccccc3nc2Cl)cc1,-4,6,5,7,5,nt
c1ccc(-c2nnc(-c3ccccn3)c(-c3ccccn3)n2)nc1,1,2,-1,1,-3,nt
CSc1nc(N)nc2c1ncn2CC(=O)N[C@H](C)c1cccc2ccccc12,nt,nt,nt,-18,nt,nt
COc1ccc2c(/C=N/Nc3ccc(C(=O)O)cc3)c[nH]c2c1,23,10,3,56*,5,10
SMILES,PME-1 primary,LYPLA2 inh,LYPLA1 counter,PREPL inhibitor,Fam108B inh,PREPL inh cf
COc1ccc2c(c1)[nH]c1c(N3CCN(Cc4ccc5c(c4)OCO5)CC3)ncnc12,26*,2,-6,67*,10,64*
Cc1ccc(N(CC(=O)NCC2CCCO2)C(=O)CCC(=O)Nc2nccs2)cc1 (configuration not stated),0,0,5,43*,-2,15
COc1ccccc1NC(=O)c1cc2ccccc2o/c1=N\O,-3,11,2,-2,-6,nt
O=C1CC(c2ccccc2)c2cc(O)ccc2O1 (configuration not stated),-1,1,3,8,1,nt
Cn1c(NN)nc2ccccc2c1=O,0,7,1,45*,2,26
CN1CCN(c2ccc(NC(=O)COc3ccccc3Cl)cc2)CC1,5,7,3,44*,4,42
CN(C)c1ccc(N=C/C=C2\N(C)c3ccccc3C2(C)C)cc1,2,-2,-1,70*,1,68*
N#C/C(=C\c1ccc(-c2ccc([N+](=O)[O-])cc2)o1)C(=O)Nc1nc(-c2cccs2)cs1,1,-8,-13,11,0,nt
COc1ccc(C(=O)/C=C/c2cn(CC(O)CN3CCN(C)CC3)c3ccccc23)cc1OC (configuration not stated),4,-4,1,18,0,nt
Cc1ccc2c(c1)c1c(n2CC(O)CNC2CCCCC2)CCCC1 (configuration not stated),4,-4,2,50*,0,46*
O=C(Cn1nc(CNc2ccc(Cl)cc2)[n+]2c1CCCCC2)c1ccc(Br)cc1,9,-11,0,39,4,nt
O=C(CSc1nnc(COc2ccc(Cl)cc2)o1)NC1CC2CCC1C2 (configuration not stated),0,-2,-2,46*,1,36
C[C@H](CO)N1C[C@H](C)[C@@H](CN(C)S(=O)(=O)c2ccc(F)cc2)Oc2ccc(NC(=O)Nc3ccc4c(c3)OCO4)cc2C1=O,nt,nt,nt,45*,nt,48*
COc1cc(NCCCCCCCN)c2ncccc2c1,-3,1,0,55*,-3,31
COc1ccc(-n2c(C)cc(-c3csc(N)n3)c2C)cc1,-2,1,1,43*,6,28
Cc1cc(C)c(N=C2SCC(=O)N2Cc2ccco2)c(C)c1,-4,-2,2,5,1,nt
Cc1ccc(C)c(-n2ccnc2SCC(=O)c2c(N)n(C3CC3)c(=O)[nH]c2=O)c1,2,0,6,5,nt,nt
